Assay results from PubChem BioAssay.
Results filed as inconclusive are left out. Active and inactive are the calls of the source. Unless noted, cut-off not given; nearly all actives show AC50 up to about 26 µM.

Experiments:
[1] = target: ATP-dependent translocase ABCB1 (Homo sapiens) (UniProt P08183); assay: P-glycoprotein substrate transport blockade – cell-based (AID 377; in the data active means fluorescence slope change above about 50%); settings: MDR1-expressing cells, fluorescent substrate accumulation slope; stronger effect = higher value; concentration not given here
Chain of ATP-dependent translocase ABCB1 (Homo sapiens) (P08183 whole entry, looked up): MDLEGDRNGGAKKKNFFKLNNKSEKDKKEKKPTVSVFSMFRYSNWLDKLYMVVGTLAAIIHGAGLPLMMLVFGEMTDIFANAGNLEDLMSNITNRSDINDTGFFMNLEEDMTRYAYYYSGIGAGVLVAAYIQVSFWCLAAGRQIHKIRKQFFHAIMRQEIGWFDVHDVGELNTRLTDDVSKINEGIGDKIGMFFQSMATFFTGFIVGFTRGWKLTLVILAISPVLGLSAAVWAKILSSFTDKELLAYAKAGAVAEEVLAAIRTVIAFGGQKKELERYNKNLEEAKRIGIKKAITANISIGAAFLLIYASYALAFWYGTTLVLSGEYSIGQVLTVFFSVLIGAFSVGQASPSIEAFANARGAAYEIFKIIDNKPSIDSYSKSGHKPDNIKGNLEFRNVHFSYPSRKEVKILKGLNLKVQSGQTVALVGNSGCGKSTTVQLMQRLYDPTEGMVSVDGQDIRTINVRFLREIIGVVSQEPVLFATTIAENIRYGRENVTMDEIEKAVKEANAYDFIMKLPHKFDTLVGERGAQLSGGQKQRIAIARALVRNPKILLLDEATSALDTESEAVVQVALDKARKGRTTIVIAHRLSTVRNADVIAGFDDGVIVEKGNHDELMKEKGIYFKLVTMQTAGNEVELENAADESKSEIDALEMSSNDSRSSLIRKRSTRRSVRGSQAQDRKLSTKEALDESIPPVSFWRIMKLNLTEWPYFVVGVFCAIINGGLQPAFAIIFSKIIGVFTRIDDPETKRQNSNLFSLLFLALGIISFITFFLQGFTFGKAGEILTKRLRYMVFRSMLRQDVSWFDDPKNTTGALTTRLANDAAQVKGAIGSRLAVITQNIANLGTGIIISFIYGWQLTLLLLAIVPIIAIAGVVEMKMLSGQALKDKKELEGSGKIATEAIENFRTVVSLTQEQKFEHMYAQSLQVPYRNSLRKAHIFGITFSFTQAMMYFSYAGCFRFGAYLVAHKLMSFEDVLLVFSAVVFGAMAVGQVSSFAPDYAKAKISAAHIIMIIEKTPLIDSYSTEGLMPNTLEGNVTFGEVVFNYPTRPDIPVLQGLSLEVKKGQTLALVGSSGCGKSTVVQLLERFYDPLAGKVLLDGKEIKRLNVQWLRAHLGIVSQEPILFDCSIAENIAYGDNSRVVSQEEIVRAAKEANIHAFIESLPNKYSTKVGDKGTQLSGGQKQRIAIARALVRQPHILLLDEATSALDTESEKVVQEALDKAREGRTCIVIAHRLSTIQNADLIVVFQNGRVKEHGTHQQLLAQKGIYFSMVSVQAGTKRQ

[2] = GFP-Q80 aggregate reduction, neuronal-like cells, cell-based, NGF-treated PC12, GFPQ80 (AID 1614); settings: PC12 NGF-treated GFP-polyQ80 inclusion reduction;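 further: lower means fewer inclusions and 0 means no inclusions at all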
[3] = compounds altering circadian rhythm period length – cell-based, LOPAC library, luminescence reporter (AID 2774; call rule not given here;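 further: values are relative to mean of DMSO wells on each plate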); settings: circadian reporter cells, at 7 µM, actives lie on both sides
[4] = tested on: Hepatitis C virus NS3 helicase; assay: blockers of NS3h binding to ssDNA – biochemical, fluorescence polarization, LOPAC1280 library, primary screen (AID 687035; in the data active means inhibition above about 37%); settings: Purified HCV NS3 helicase, Cy5-dT15 ssDNA binding fluorescence polarization; stronger effect = higher value; concentration not given here
[5] = compounds altering Cy5-DNA-NS3h complex signal – biochemical, LOPAC1280, artefact control for HCV NS3 helicase inhibitor project (AID 687037; call rule not given here); settings: Cy5-DNA-NS3h complex fluorescence interference counterscreen
[6] = blockers of cellular phospholipid synthesis – cell-based, LOPAC library, screen 4, primary screen (AID 1347384; call rule not given here); settings: animal cells, phospholipid biosynthesis inhibition screen; at 10 µM
[7] = tested on: Neuropilin-2 / VEGF-C interaction (human); assay: small molecules blocking Neuropilin-2/VEGF-C interaction – biochemical, microplate binding format, z-score (AID 743281; call rule not given here); settings: microplate NRP2/VEGF-C binding assay; stronger effect = lower value
[8] = viability loss in pontine glioma line – cell-based, SU-DIPG-XVII, MIPE5.0, CellTiter-Glo, qHTS, dose response (AID 1347060); settings: CellTiter-Glo ATP luminescence;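 on AC50: cells exposed to compound for 48 hours before viability readout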
[9] = viability loss in pontine glioma line – cell-based, SU-DIPG-XXV, MIPE5.0, CellTiter-Glo, qHTS, dose response (AID 1347065); settings: CellTiter-Glo ATP luminescence;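 further: cells exposed to compound for 48 hours before ATP readout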
[10] = growth inhibition of DIPG cells – cell-based, MIPE5.0 library, qHTS (AID 1347068; cut-off not given, nearly all actives have IC50 up to about 30 µM;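 on IC50: cells exposed to compound for 48 hours before viability readout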); settings: SU-DIPG-XXV viability
[11] = viability loss in pontine glioma line – cell-based, SU-DIPG-XIII, MIPE4.0, CellTiter-Glo, qHTS, dose response (AID 1347061; cut-off not given, nearly all actives have AC50 up to about 37 µM;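 further: cells exposed to compound for 48 hours before readout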); settings: CellTiter-Glo ATP luminescence
[12] = viability loss in pontine glioma line – cell-based, JHH-DIPG-1, MIPE4.0, CellTiter-Glo, qHTS, dose response (AID 1347062; cut-off not given, nearly all actives have AC50 up to about 27 µM;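 on AC50: cells exposed to compound for two days before readout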); settings: JHH-DIPG-1 viability, CellTiter-Glo ATP luminescence
[13] = viability loss in pontine glioma line – cell-based, SU-DIPG-IV, MIPE4.0, CellTiter-Glo, qHTS, dose response (AID 1347063; cut-off not given, nearly all actives have AC50 up to about 30 µM;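 further: compound exposure lasted 48 hours before the viability readout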); settings: CellTiter-Glo ATP luminescence
[14] = growth inhibition of DIPG cells – cell-based, MIPE4.0 library, CellTiter-Glo luminescence, qHTS (AID 1347066; cut-off not given, nearly all actives have AC50 up to about 30 µM;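 further: cells exposed to compound for 48 hours before readout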); settings: SU-DIPG-VI viability, CellTiter-Glo ATP luminescence
[15] = JHH-DIPG-1 glioma cell viability, MIPE5.0 library, CellTiter-Glo luminescence, qHTS (AID 1347067); settings: JHH-DIPG-1 glioma viability, CellTiter-Glo ATP luminescence;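 further: cells exposed to compound for 48 hours before readout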
[16] = viability loss in pontine glioma line – cell-based, SU-DIPG-XIII, MIPE5.0, CellTiter-Glo, qHTS, dose response (AID 1347064; cut-off not given, nearly all actives have AC50 up to about 23 µM;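 on AC50: cells exposed to compound for 48 hours before the viability read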); settings: CellTiter-Glo ATP luminescence

CC(C)NCC(O)c1cc(O)cc(O)c1 (stereo not drawn)
2: inclusion score [2]
inactive: fluorescence slope change [1] 14.9% | period change [3] -0.17 h | inhibition [4] -4% | fluorescence ratio (interference) [5] 0.9 | outcome [6]

O=C1[C@H](CC[C@H](O)c2ccc(F)cc2)[C@@H](c2ccc(O)cc2)N1c1ccc(F)cc1
active: AC50 [9] 20.9 µM
inactive: z-score [7] -0.399 | outcome [8] | outcome [10]

OCCN1C[C@H](O)[C@@H](O)[C@H](O)[C@H]1CO
inactive: z-score [7] -1.24 | outcome [8] | outcome [11] | outcome [12] | outcome [13] | outcome [9] | outcome [14] | outcome [15] | outcome [10]

C[C@]12CCC(=O)C=C1CC[C@@H]1[C@@H]2[C@@H](O)C[C@@]2(C)[C@H]1CC[C@]2(O)C(=O)CO
inactive: period change [3] -0.16 h | inhibition [4] -3% | fluorescence ratio (interference) [5] 1 | outcome [8] | outcome [12] | outcome [16] | outcome [9] | outcome [14] | outcome [15] | outcome [10] | outcome [6]

Cc1cccc(Nc2ccccc2C(=O)O)c1C
1.5: inclusion score [2]

Cc1onc(-c2ccccc2)c1-c1ccc(S(N)(=O)=O)cc1
inactive: z-score [7] 0.865 | outcome [8] | outcome [16] | outcome [9] | outcome [15] | outcome [10]

CCCN(CCC)S(=O)(=O)c1ccc(C(=O)O)cc1
2: inclusion score [2]

C[C@]12C=CC(=O)C=C1CC[C@@H]1[C@@H]2C(=O)C[C@@]2(C)[C@H]1CC[C@]2(O)C(=O)CO
inactive: outcome [8] | outcome [11] | outcome [12] | outcome [13] | outcome [16] | outcome [9] | outcome [14] | outcome [15] | outcome [10]

CC1=C(C(=O)O)N2C(=O)[C@@H](NC(=O)[C@H](N)c3ccccc3)[C@H]2SC1
inactive: outcome [7]
active: fluorescence slope change [1] 94.6%

C[C@]12CCC(=O)C=C1CC[C@@H]1[C@@H]2[C@@H](O)C[C@@]2(C)[C@H]1CC[C@]2(O)C(=O)COC(=O)CCC(=O)O
inactive: period change [3] -0.475 h

CCCSc1ccc2nc(NC(=O)OC)[nH]c2c1
active: fluorescence slope change [1] 97.2%

Cc1cccc(CN2CCN(C(c3ccccc3)c3ccc(Cl)cc3)CC2)c1 (stereo not drawn)
active: AC50 [8] 23.5 µM | AC50 [13] 18.7 µM | AC50 [16] 20.9 µM | AC50 [14] 20.9 µM | AC50 [15] 16.6 µM | IC50 [10] 23.5 µM

COc1ccc2cc(CCC(C)=O)ccc2c1
2: inclusion score [2]

Cc1ccc(O)c([C@H](CCN(C(C)C)C(C)C)c2ccccc2)c1
inactive: z-score [7] -0.0447

C[C@H](CCC(=O)O)[C@H]1CC[C@H]2[C@@H]3C(=O)C[C@@H]4CC(=O)CC[C@]4(C)[C@H]3CC(=O)[C@]12C
inactive: z-score [7] -0.00555
active: fluorescence slope change [1] 97.9%

CN[C@@H]1[C@H](O)[C@H](NC)[C@H]2O[C@@]3(O)C(=O)C[C@@H](C)O[C@H]3O[C@@H]2[C@H]1O
active: fluorescence slope change [1] 67% | AC50 [11] 4.69 µM | AC50 [12] 1.05 µM | AC50 [13] 0.332 µM | AC50 [14] 1.48 µM
1.5: inclusion score [2]

CC(=O)OCC[N+](C)(C)C
2: inclusion score [2]

COc1ccc([C@@H]2Sc3ccccc3N(CCN(C)C)C(=O)[C@@H]2OC(C)=O)cc1
inactive: period change [3] 0.035 h | inhibition [4] -1% | fluorescence ratio (interference) [5] 1.1 | outcome [8] | outcome [16] | outcome [9] | outcome [15] | outcome [10] | outcome [6]
active: fluorescence slope change [1] 71.5%
